The record followed here is PubChem BioAssay AID463215 (Sanford-Burnham Center for Chemical Genomics, 2010).

The whole screen tested about 4,600 compounds, of which about 2,900 (63%) were called active.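 How the source made its calls: active means inhibition of yeast growth at or above a set limit in either of two replicates at 10 µM; inactive means the rest.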 So high a share suggests a set chosen from earlier hits. Only a sample is shown.

The nature of this experiment: TIM10 isogenic control strain growth inhibition – single concentration, luminescence, S. cerevisiae, counter-screen for tim10-1 synthetic lethality project, confirmation (AID 463215).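 Further: isogenic wild-type TIM10 control yeast grown in succinate dextrose medium; this counterscreen used the strain with wild-type TIM10; 0% = yeast with DMSO and 100% = medium wells lacking yeast.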 As to conditions: BacTiter-Glo luminescence, 24 h, at 10 µM, active compounds read high.
As to `C=CCNC(=O)c1ccc2c3n(nc2c1)-c1ccc(C)cc1CO3`, the inhibition is 45.5% (active).

Take `O=C(Nc1nnc(SCc2c(Cl)cccc2Cl)s1)C1CCCO1` (stereo unspecified): the inhibition was 41% (active).

As to `O=C(Nc1cccc(S(=O)(=O)N2CCCC2)c1)c1cncc(Br)c1`, the inhibition is -2.05% (inactive).

With `CC(=O)Cc1nsc(NC(=O)c2ccc(Cl)cc2Cl)n1`, the inhibition is 17.2% (inactive).

In the case of `COC(=O)c1c(NC(=O)CSc2nncs2)sc2c1CCCCC2`, the inhibition was 25.7% (inactive).

In the case of `COCCNC(=O)/C(C#N)=C/c1cccc(OCc2ccccc2)c1`, the inhibition is 69.5% (active).

On to `Cc1[nH]n(C(N)=S)c(=O)c1N=Nc1ccc(Cl)cc1Cl`, for which the inhibition is 51.7% (active).

Consider `N/C(=N\OC(=O)Nc1ccc(Cl)c(Cl)c1)c1ncc(C(F)(F)F)cc1Cl`, for which the inhibition is 72.8% (active).

With `O=C(Nc1ccc(Br)cn1)c1ccc([N+](=O)[O-])o1`, the inhibition is 46.5% (active).

As to `O=C1c2ccccc2C(=O)c2c1cccc2N1CCN(Cc2ccccc2)CC1`, the inhibition was 34.2% (active).

As to `COc1ccc(Nc2nc(N)nc(CSC(=S)N3CCC(C)CC3)n2)cc1`, the inhibition is -1% (inactive).

As to `COc1ccc(-c2oc3ncn(Cc4ccco4)c(=N)c3c2-c2ccc(OC)cc2)cc1`, the inhibition is 38.8% (active).

In the case of `CCOC(=O)C(=Cc1ccccc1OC)C(=O)OCC`, the inhibition is 27.6% (inactive).

`O=C1c2ccccc2C(=O)N1CC1c2ccccc2CCN1S(=O)(=O)c1ccccc1` (stereo unspecified): the inhibition was 22.5% (inactive).

In the case of `c1ccc(-c2nnc3n2NC(c2ccc4c(c2)OCO4)S3)cc1` (stereo unspecified), the inhibition is 59.1% (active).

With `O=C(N/N=C\c1cccc(Br)c1)c1ccccc1-n1cccc1`, the inhibition is -4.2% (inactive).

With `CC1=C/C(=N\OS(=O)(=O)c2ccccc2)C=CC1=O`, the inhibition is -32.8% (inactive).

`CCCCNC(=S)N/N=C1\CCCCc2ccccc21`: the inhibition was 34.3% (active).

Take `CC1CCC2CCCCC2N1C(=O)c1cc([N+](=O)[O-])cc([N+](=O)[O-])c1` (stereo unspecified): the inhibition was 33% (active).

Turning to `O=C(CC(O)(C(F)(F)F)C(F)(F)F)Nc1ccc(Cl)c(Cl)c1`, the inhibition is 92.4% (active).

For the molecule `Cc1ccc(Nc2nc(Cl)c(C=O)s2)cc1`, the inhibition is 10.7% (inactive).

Turning to `COc1ccc(/C(N)=N/OC(=O)CCCc2ccccc2)cc1`, the inhibition was 39.8% (active).

For the molecule `COc1ccc(Cn2c(-c3ccc(Cl)cc3)c[n+]3ccccc23)cc1`, the inhibition was 34.7% (active).

As to `CNC(=O)/C(C#N)=C/c1c(F)cccc1Cl`, the inhibition was 40.6% (active).

In the case of `CCC(C)(C)n1nnnc1CN1CCN(c2nc3ccc(C)cc3cc2C#N)CC1`, the inhibition is 24.8% (inactive).

As for `CC(=O)Oc1ccc(N(C(C)=O)S(=O)(=O)c2ccc3ccccc3c2)cc1Br`, the inhibition was 40.5% (active).

With `COC(=O)c1sccc1NS(=O)(=O)c1ccc(F)cc1F`, the inhibition was 42.8% (active).

Turning to `CNC(=S)N/N=C/c1cn(Cc2ccc(C)cc2)c2ccccc12`, the inhibition was 53.4% (active).

For the molecule `CSCCC(NS(=O)(=O)/C=C/c1ccccc1)C(=O)N1CCC(C)CC1` (stereo unspecified), the inhibition was 2.25% (inactive).

For the molecule `O=C(CSc1cccc[n+]1[O-])c1ccc(-c2ccccc2)cc1`, the inhibition is 44.2% (active).

Regarding `O=c1oc2ccccc2cc1-c1csc(Nc2ccc(O)cc2)n1`, the inhibition was 39.9% (active).

Consider `CC1CCCC(C)N1C(=O)CN1CCN(c2nc(-c3ccc(F)cc3)cs2)CC1` (stereo unspecified), for which the inhibition is 39.2% (active).

With `O=C(N/N=C/c1c[nH]c2ccccc12)c1cc2ccccc2o1`, the inhibition is 22.9% (inactive).

Regarding `O=C(NC(Nc1nc2ccc([N+](=O)[O-])cc2s1)(C(F)(F)F)C(F)(F)F)c1ccccc1`, the inhibition is 77.7% (active).

With `O=c1nc2s/c(=C\c3ccco3)c(=O)n2nc1Cc1ccccc1`, the inhibition was 56.5% (active).

Take `COc1ccc(S(=O)(=O)N2CCN(C(C)C(=O)Nc3ccc(C(C)C)cc3)CC2)cc1` (stereo unspecified): the inhibition is 38.8% (active).

Consider `c1ccc(-c2nccc(-c3ccc(-n4cnc5ccccc54)cc3)n2)nc1`, for which the inhibition was -3.75% (inactive).

With `Cc1ccc(C(=O)COc2cccc(NC(=O)c3ccco3)c2)cc1`, the inhibition is 53.1% (active).

For the molecule `Cc1nc(-c2ccc(Cl)cc2)sc1C(=O)CBr`, the inhibition is 52.6% (active).

In the case of `S=C(NCCCc1ccccc1)Nc1ccc(Br)cc1`, the inhibition was 31.7% (inactive).

With `O=C(Nc1ccc2c(c1)CCC2)c1ccc(Br)s1`, the inhibition is 44% (active).

Turning to `O=C(O)CCCC(=O)Nc1ccccc1-n1ccnc1`, the inhibition is -10.4% (inactive).

Consider `Cc1nc2sc(C(=O)c3ccccc3)c(N)c2c2c1CCCC2`, for which the inhibition is 23% (inactive).

Regarding `COc1ccc2[nH]cc(/C=C(/C#N)S(=O)(=O)c3ccccc3)c2c1`, the inhibition is 38% (active).

Turning to `Cc1cc(C)n(-c2nc(SCC(=O)N3CCCC3)c3c4c(sc3n2)CCCC4)n1`, the inhibition is 23.4% (inactive).

On to `NS(=O)(=O)c1ccc(NC(=S)Nc2ccc(Br)c(Cl)c2)cc1`, for which the inhibition was 16.9% (inactive).

For the molecule `O=C(NCc1ccco1)c1cc2sccc2n1Cc1ccc(F)cc1`, the inhibition is 23.6% (inactive).

With `O=C1C=CC(=O)N1c1ccc(N2CCCCC2)cc1`, the inhibition was 85.4% (active).

Regarding `O=[N+]([O-])c1cccc(Nc2c3ccccc3nc3ccccc23)c1`, the inhibition was 21.6% (inactive).

With `N/C(=N\OC(=O)CCc1ccccc1)c1ccc(Cl)cc1`, the inhibition was 57.2% (active).

`O=c1oc(-c2ccccc2NS(=O)(=O)c2ccc(Cl)cc2)nc2ccccc12`: the inhibition was 41.5% (active).

Consider `O=[N+]([O-])c1ccc(C=Nc2ccc(Cl)cc2Cl)s1`, for which the inhibition is 44.1% (active).

For `Cc1cccc(/C(N)=N/OC(=O)c2ccccc2Cl)c1`, the inhibition was 77.7% (active).

With `CCc1cc(C(N)=O)c(NC(=O)c2ccc(OC)cc2)s1`, the inhibition is 59.7% (active).

Regarding `Cc1ccc(-c2ccc(/C=C(\C#N)C(N)=S)o2)c([N+](=O)[O-])c1`, the inhibition is 54.1% (active).

Regarding `N/C(=N\OC(=O)c1cc(-c2ccccc2)nc2ccccc12)c1ccncc1`, the inhibition was 64.8% (active).

For `O=C(Oc1ccc([N+](=O)[O-])cc1)c1ccc2ccccc2n1`, the inhibition was 33.2% (active).

As for `O=[N+]([O-])c1ccccc1S(=O)(=O)Nc1cccc2cccnc12`, the inhibition is 19.5% (inactive).

Consider `COc1ccc(CNC(=O)/C(C#N)=C/c2cccc(OC)c2OC)cc1`, for which the inhibition is 80.8% (active).

In the case of `Cc1ccc(NC(=O)c2cccs2)cc1S(=O)(=O)N(C)C`, the inhibition is -1.3% (inactive).

For the molecule `O=C(NNc1c2ccccc2nc2ccccc12)c1cc2ccccc2cc1O`, the inhibition was -21.2% (inactive).
